Assay outcomes from PubChem.
Compounds with a hit are over-represented: about 2.5% of the library has one in this group of screens.
Cruzain noTriton = qHTS Assay for Promiscuous and Specific Inhibitors of Cruzain (without detergent); Cruzipain (Trypanosoma cruzi), P25779; purified cruzain, Z-FR-AMC fluorescence, no detergent; Potency, µM, for inactives: max response, negative = inhibition, usual class: inhibitors; actives 2.3% (n = 200,000); AID 1476, 2009;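 also: plate controls were enzyme without inhibitor for no effect and buffer without enzyme for full effect; nearly all actives have a fitted effect of over 40% in size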
Target sequence (P25779 123-467 limits assumed): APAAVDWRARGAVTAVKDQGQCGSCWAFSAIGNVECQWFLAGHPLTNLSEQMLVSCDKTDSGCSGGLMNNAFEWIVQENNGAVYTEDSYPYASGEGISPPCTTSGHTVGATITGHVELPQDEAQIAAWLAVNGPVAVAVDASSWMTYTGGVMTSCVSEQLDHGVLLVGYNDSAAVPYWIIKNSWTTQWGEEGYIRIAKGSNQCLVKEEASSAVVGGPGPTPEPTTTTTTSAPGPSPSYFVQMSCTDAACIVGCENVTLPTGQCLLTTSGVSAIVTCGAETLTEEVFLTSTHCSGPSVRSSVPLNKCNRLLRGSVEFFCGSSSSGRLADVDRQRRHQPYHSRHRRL
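Detergent-free condition (0.00005% Triton X-100) in acetate buffer pH 5.5 with DTT. 1.5 nM enzyme and compound were pre-mixed 15 min, then 2 uM Z-FR-AMC substrate added; reaction progress from fluorescence change between first and third reads (60 s).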
Cruzain inh Det = qHTS Assay for Promiscuous and Specific Inhibitors of Cruzain (with detergent) | actives 0.43% (n = 200,000) | Cruzipain (Trypanosoma cruzi), P25779 | purified cruzain, Z-FR-AMC fluorescence, 0.01% Triton | Potency, µM, without a hit: max response, negative = inhibition, most hits filed as inhibitors;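 also: plate controls were neutral wells for no effect and buffer without enzyme for full effect; nearly all actives have a fitted effect of over 40% in size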
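Z-FR-AMC hydrolysis (2 uM substrate) by cruzain (1.5 nM) monitored kinetically at ex 360/em 450 nm after 15 min room-temperature compound exposure; 0.01% Triton X-100, pH 5.5, 5 mM DTT.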
An asterisk follows results filed as active; ! = not confirmed by another sample. Calls follow the shape of the dose curve; as a rule, active = well fitted curve in the direction sought with a large enough effect; inconclusive = small, poorly fitted or top-dose-only effect, or another doubt; inactive = no such curve, though single readings can be large; an effect the other way counts as inactive or inconclusive. Potency is read from the fitted curve at half-maximal effect.

Cc1sc(-n2cccc2)c(C(C)NC(=O)Nc2cccc(C(F)(F)F)c2)c1C (stereo not drawn) was read as Cruzain noTriton -9.2% and Cruzain inh Det -7.5%.
For CCc1ccc(-n2nc(C)c3c(C)cc(=O)n(CC(=O)Nc4ccc(OC)c(OC)c4)c32)cc1 the results were Cruzain noTriton -4.4% and Cruzain inh Det -1.0%.
Screening CC(=O)c1ccc(-c2cccc(-c3cc(=O)oc4ccc(C(C)(C)C)cc34)c2)cc1 returned Cruzain noTriton 28.2µM* and Cruzain inh Det -0.6%.
CCOCCCn1c(SCC(=O)NCc2ccco2)nc2c(sc3ccccc32)c1=O was read as Cruzain noTriton -4.0% and Cruzain inh Det -3.4%.
`O=C(N/N=C1/C(=O)c2cccc3cccc1c23)c1ccc(Cl)cc1` gave Cruzain noTriton -26.7% and Cruzain inh Det 10µM*.
`Cc1ccc(N(CC(=O)Nc2ccc(Cl)cc2)S(=O)(=O)c2cccc3nonc23)cc1` gave Cruzain noTriton inconclusive and Cruzain inh Det -4.2%.
For CCCOc1ccc(/C=c2\sc3nc(-c4ccco4)nn3c2=O)cc1OCC the results were Cruzain noTriton 8.0% and Cruzain inh Det -0.4%.
Screening O=C(Cc1csc2ccccc12)NCc1cccc(Br)c1 returned Cruzain noTriton -2.8% and Cruzain inh Det -10.1%.
Screening COC(=O)c1c(NC(=O)C2c3ccccc3Oc3ccccc32)sc(C)c1C returned Cruzain noTriton 25.1µM* and Cruzain inh Det 0.2%.
For COc1ccc(COc2cc(-c3cccc(OC)c3)nc3ccc(NC(=O)c4ccc(Cl)cc4)cc23)cc1 the results were Cruzain noTriton 2.82µM* and Cruzain inh Det 1.1%.
CCc1ccc(OCCSc2nc(-c3cccc(C)c3)nc3cc(=O)[nH]n23)cc1 was read as Cruzain noTriton -7.9% and Cruzain inh Det 2.2%.
O=C(CCN1C(=O)/C(=C/C=C/c2ccccc2)SC1=S)Nc1nc2ccccc2s1 was read as Cruzain noTriton 7.94µM* and Cruzain inh Det -7.7%.
Screening O=C(COc1ccc(/C=N/NC(=O)c2cc3ccccc3o2)cc1Cl)Nc1ccccc1 returned Cruzain noTriton 20µM* and Cruzain inh Det 22.4µM*.
O=C(NC1CCCCC1)N1CCC(c2nc3ccccc3[nH]2)CC1 was read as Cruzain noTriton -0.4% and Cruzain inh Det 0.2%.
Screening Cc1nc(-c2ccc(Cl)cc2)sc1CCNC(=O)C(=O)Nc1ccc2c(c1)OCCO2 returned Cruzain noTriton -14.4% and Cruzain inh Det -0.7%.
For N=c1oc2ccccc2cc1-c1nc(-c2ccccc2)cs1 the results were Cruzain noTriton inconclusive and Cruzain inh Det -14.5%.
Screening COc1cccc(N2CCN(CC(=O)Nc3nnc(-c4ccccc4)s3)CC2)c1 returned Cruzain noTriton 25.1µM* and Cruzain inh Det -2.2%.
Screening COc1ccccc1N1CCN(C(=O)c2nc(SC)ncc2Cl)CC1 returned Cruzain noTriton -11.6% and Cruzain inh Det -1.9%.
`CC1(C)CO[C@H](CC(=O)O)CN1` gave Cruzain noTriton 10.1% and Cruzain inh Det -0.8%.
`N#Cc1c(NC(=O)CSc2nc3c(c(C(F)(F)F)n2)CCc2ccccc2-3)sc2c1CCCC2` gave Cruzain noTriton 7.94µM* and Cruzain inh Det -3.3%.
`Cc1nc2ccc3nc(NC(=O)c4ccc5c(c4)OCCO5)sc3c2s1` gave Cruzain noTriton -4.5% and Cruzain inh Det 3.2%.
Screening COC(=O)Cc1c(C)c2ccc(O)c(CN3CCCC(C)C3)c2oc1=O (stereo not drawn) returned Cruzain noTriton inconclusive and Cruzain inh Det 25.1µM*.
CCOC(=O)c1cnc(-n2nc(C)cc2C)nc1NNc1nc(-c2ccccc2)cc(-c2ccccc2)n1 was read as Cruzain noTriton 20µM* and Cruzain inh Det -0.8%.
For O=C(CNC(=O)C1CCCCC1)Nc1ccccc1Cl the results were Cruzain noTriton 3.9% and Cruzain inh Det -1.9%.
O=C(NCc1ccc2c(c1)OCO2)c1cccc(C(=O)NCc2ccc3c(c2)OCO3)c1 was read as Cruzain noTriton -0.1% and Cruzain inh Det -1.9%.
Screening Cc1cccc(CNc2ncnc3ccc(-c4cccc(NS(C)(=O)=O)c4)cc23)c1 returned Cruzain noTriton 13.1% and Cruzain inh Det -1.8%.
CCn1nnc(NC(=O)c2cccc(-c3cc4ccccc4oc3=O)c2)n1 was read as Cruzain noTriton 0.5% and Cruzain inh Det -2.2%.
For Cc1ccccc1Nc1c(-c2cc(Br)ccc2F)nc2ccccn12 the results were Cruzain noTriton -4.8% and Cruzain inh Det -0.7%.
`Cc1ccccc1OCC(=O)Nc1ccc(S(=O)(=O)N(Cc2ccccc2)c2ccccc2)cc1` gave Cruzain noTriton 4.8% and Cruzain inh Det -2.1%.
`O=C(NCc1ccc(Cl)cc1)c1ccc2c(c1)N(Cc1ccccc1F)C(=O)c1ccccc1S2=O` (stereo not drawn) gave Cruzain noTriton -15.7% and Cruzain inh Det 1.4%.
For CC(C)(C)c1nc(SCC(=O)Nc2nc3c(s2)CCCC3)c2ccccc2n1 the results were Cruzain noTriton inconclusive and Cruzain inh Det -14.3%.
`CC1CN(C(=O)Nc2ccc(C(=O)NCCc3ccc(Cl)cc3)cc2)c2ccccc2S1` (stereo not drawn) gave Cruzain noTriton 0.9% and Cruzain inh Det -1.5%.
CCCCNC(=O)c1ccc2c(=O)n(-c3ccccc3)c(=O)[nH]c2c1 was read as Cruzain noTriton -1.0% and Cruzain inh Det -2.7%.
Cc1ccc(C)n1NC(=O)c1ccc(Cl)cc1Cl was read as Cruzain noTriton 12.6µM* and Cruzain inh Det -2.1%.
Screening Cc1cc(C)n(CCc2nc3c4ccccc4nc(SCc4ccc(Cl)cc4)n3n2)n1 returned Cruzain noTriton -1.3% and Cruzain inh Det 2.5%.
Screening Cc1ccc2c(c1)N(C(=O)Nc1cccc3c1CCCC3)CCO2 returned Cruzain noTriton 8.0% and Cruzain inh Det -1.1%.
`Cc1cccc(NC(=S)N/N=C/c2c[nH]c3ccccc23)c1` gave Cruzain noTriton -24.2% and Cruzain inh Det inconclusive.
For O=C(Nc1cccc(Cl)c1)N1CC2CCCN2c2ccccc21 (stereo not drawn) the results were Cruzain noTriton 20.2% and Cruzain inh Det -1.1%.
`CCc1cccc(N2C(=O)CS(=O)(=O)C23C(=O)N(Cc2ccccc2)c2ccc(C)cc23)c1` (stereo not drawn) gave Cruzain noTriton 1.58µM* and Cruzain inh Det -3.9%.
`Cc1cc(C(=O)N/N=C/c2ccc(Cl)c([N+](=O)[O-])c2)c(C)n1-c1ccc(F)cc1` gave Cruzain noTriton 7.94µM* and Cruzain inh Det 0.5%.
Screening Cc1nn(-c2ccccc2)c(N2CCCC2)c1/C=N/NC(=O)c1cc(-c2cccs2)nc2ccccc12 returned Cruzain noTriton 10µM* and Cruzain inh Det -4.7%.
Screening COC(=O)c1sc(NC(=O)C2c3ccccc3Oc3ccccc32)c(C(=O)OC)c1C returned Cruzain noTriton 10µM* and Cruzain inh Det -2.5%.
For c1ccc(-c2ccc(CN3C[C@@H]4C(c5ccccc5)C5(c6cccnc6)CC4(C5)[C@H]3c3ccccc3)cc2)cc1 (stereo partly drawn) the results were Cruzain noTriton -0.6% and Cruzain inh Det -0.2%.
Screening Cc1ccc(OCc2nc3ccccc3n2CC(C)C)cc1 returned Cruzain noTriton 4.0% and Cruzain inh Det -8.4%.
For CCOc1ccc(CCNS(=O)(=O)c2cc(Br)cc3c2N(C(C)=O)CC3)cc1OCC the results were Cruzain noTriton 16.3% and Cruzain inh Det -2.3%.
`CN(C)c1ccc(C(=C2C=CC(=[N+](C)C)C=C2)c2ccccc2)cc1` gave Cruzain noTriton 25.1µM*! and Cruzain inh Det 0.0%.
